Measured values reported in PubChem BioAssay (NCI).
About 79,000 compounds went through this panel and 15% of them were active in at least one assay; those are over-represented in the sample as a whole. Values without a mark were called inactive. Calls of active or inactive are those of the source. Rule as the data show it: active = growth inhibition above about 70%; inactive = the rest.

How the values were obtained:
[1] = NCI Yeast Anticancer Drug Screen. Data for the rad50 strain (AID 155);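 also: 0% = growth of vehicle-only cultures of the same strain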; conditions: S. cerevisiae rad50 strain growth inhibition, hits give high values
Summary of the method: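 Compounds were tested on a yeast strain with an engineered DNA damage repair alteration; the reported value is growth inhibition normalised to vehicle treatment.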

[2] = NCI Yeast Anticancer Drug Screen. Data for the mec2-1 strain (AID 157); conditions: S. cerevisiae mec2-1 strain, hits give high values
Summary of the method: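 Strain: mec2-1 (DNA repair/cell cycle alteration). Compound exposure, then growth measured; inhibition expressed relative to vehicle.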

[3] = NCI Yeast Anticancer Drug Screen. Data for the sgs1 mgt1 strain (AID 161);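 also: 0% = growth of cultures given vehicle only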; conditions: S. cerevisiae sgs1 mgt1 strain, hits give high values
Summary of the method: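 Read-out: growth inhibition vs vehicle controls. Cells: mutant yeast strain deficient in DNA damage repair.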

[4] = NCI Yeast Anticancer Drug Screen. Data for the cln2 rad14 strain (AID 165);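 also: 0% = growth equal to vehicle treated cultures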; conditions: S. cerevisiae cln2 rad14 strain, hits give high values
Summary of the method: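 Compounds are applied to the cln2 rad14 yeast strain, and growth is then compared with that of vehicle-treated cultures to give inhibition.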

[5] = NCI Yeast Anticancer Drug Screen. Data for the bub3 strain (AID 167); conditions: S. cerevisiae bub3 mutant strain, hits give high values
Summary of the method: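 Growth of a checkpoint-deficient yeast mutant is measured after compound exposure. Values represent inhibition relative to vehicle.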

[6] = NCI Yeast Anticancer Drug Screen. Data for the mlh1 rad18 strain (AID 175); conditions: S. cerevisiae mlh1 rad18 strain growth inhibition, hits give high values
Summary of the method: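 Read-out is yeast growth inhibition, calculated against vehicle-only controls. The compound was applied to a strain engineered with DNA damage repair alterations.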

[7] = at 5.0 µM (retest, dose inferred, filed as 0.5)
[8] = at 50.0 µM (retest, dose inferred, filed as 5.0)

Row | Compound | growth inhibition [1, 7] | growth inhibition [1, 8] | growth inhibition ([1]; at 50.0 µM) | growth inhibition [2, 7] | growth inhibition [2, 8] | growth inhibition ([2]; at 50.0 µM) | growth inhibition [3, 7] | growth inhibition [3, 8] | growth inhibition ([3]; at 50.0 µM) | growth inhibition [4, 7] | growth inhibition [4, 8] | growth inhibition ([4]; at 50.0 µM) | growth inhibition [5, 7] | growth inhibition [5, 8] | growth inhibition ([5]; at 50.0 µM) | growth inhibition [6, 7] | growth inhibition [6, 8] | growth inhibition ([6]; at 50.0 µM)
1 | CCN(CC)CCOc1ccc(-c2cc(-c3ccccc3)nc(N)n2)cc1 | 49% | 98% (active) | 76.5% (active) | 58% | 99% (active) | 79.5% (active) | 44% | 91% (active) | 85.2% (active) | 73% (active) | 93% (active) | 59.3% | 58% | 92% (active) | 81.3% (active) | 55% | 99% (active) | 77.8% (active)
2 | O=Cc1c(O)ccc2ccccc12.[Cu+2] | -27% | 95% (active) | 99.3% (active) | -2% | 47% | 99.2% (active) | -7% | 97% (active) | 99.2% (active) | -19% | 42% | 99% (active) | -54% | 94% (active) | 98.8% (active) | -14% | 97% (active) | 99.2% (active)
3 | c1ccc(CSc2nnc(SCc3ccccc3)c3[nH]cnc23)cc1 | -3% | 33% | 61.4% | -7% | 38% | 46.9% | -1% | 45% | 46.1% | -4% | 23% | 56% | -3% | 45% | 50.1% | -6% | 34% | 11.9%
4 | O=C(CSSCC(=O)Nc1ccccc1)Nc1ccccc1 | -6% | 15% | 29.6% | 1% | 35% | 17.5% | 1% | -10% | 54.8% | -5% | 10% | 48.2% | -12% | 6% | 22.8% | -12% | 19% | 22%
5 | CC1/C(=N\O)CC(c2ccccc2)N(C)C1c1ccccc1 (stereo not given) | 96% (active) | 96% (active) | 98.2% (active) | 96% (active) | 98% (active) | 98.2% (active) | 96% (active) | 97% (active) | 97.7% (active) | 58% | 78% (active) | 83.5% (active) | 94% (active) | 96% (active) | 98% (active) | 95% (active) | 97% (active) | 97.7% (active)
6 | Cc1c2cnccc2c(C)c2c1c1ccccc1n2CCCCCCNCc1ccccc1 | 9% | 95% (active) | 99% (active) | -1% | 76% (active) | 99.2% (active) | 1% | 91% (active) | 99.3% (active) | 2% | 83% (active) | 98.2% (active) | 2% | 74% (active) | 98.8% (active) | -3% | 97% (active) | 99% (active)
7 | NC(=O)NOC(=O)c1ccccc1 | 42% | 97% (active) | 85.3% (active) | 6% | 97% (active) | 87.5% (active) | 18% | 95% (active) | 87.4% (active) | -7% | 96% (active) | 86.8% (active) | -4% | 95% (active) | 79.2% (active) | 21% | 97% (active) | 96.8% (active)
8 | CN1CCCN(C)C1c1cc([N+](=O)[O-])ccc1O | 25% | 95% (active) | 49.5% | 3% | 92% (active) | 98.2% (active) | 7% | 96% (active) | 97.7% (active) | 11% | 93% (active) | 87.3% (active) | -6% | 95% (active) | 96.8% (active) | 7% | 99% (active) | 98.9% (active)
9 | CCc1cccc(C(C)C)c1N1C(=O)C(=O)C(c2nc3ccccc3s2)C(=O)C1=O | 65% | 65% | 85.2% (active) | 23% | 23% | 87.3% (active) | 71% (active) | 71% (active) | 83.8% (active) | 51% | 51% | 85% (active) | 34% | 34% | 86% (active) | 36% | 36% | 88.2% (active)
10 | CCOc1cc2c(cc1Cc1c(OC)cc(OC)cc1OC)OCO2 | 5% | 27% | 46% | 3% | 31% | 16.5% | 8% | 57% | 88% (active) | 4% | 30% | 46.8% | 4% | 63% | 77.8% (active) | 7% | 73% (active) | 83.3% (active)
